From PubChem
DT40 TDP1 CPT = growth inhibition of DT40 Tdp1-/-;hTDP1 cells with camptothecin (screen for TDP1 inhibitors). chicken DT40 Tdp1-/-;hTDP1 cells + 20 nM CPT, ATP luminescence, 48 h. Potency, µM (doses to about 46.2 µM), usual class: inhibitors. 420,000 tested, 12% active. AID 686979; also: nearly all actives have a fitted effect of over 55% in size
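Chicken DT40 Tdp1-/- cells stably complemented with human TDP1 were seeded at 400 cells/well in medium containing 20 nM camptothecin, exposed to pin-transferred compounds, and grown at 37 °C for at least 48 hr. Viability was read as ATP luminescence.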
ClpP mod = qHTS Assay for Activators of ClpP; purified B. subtilis ClpP, FRET peptide cleavage, 20 min; 340,000 tested, 1.9% active; Potency, µM (top dose mostly 57.5 µM); AID 651965, 2013; ATP-dependent Clp protease proteolytic subunit (Bacillus subtilis (strain 168)), P80244; active = well fitted falling curve with a large enough effect; inconclusive = small, poorly fitted or top-dose-only effect; inactive = no such curve, though single readings can be large or run the other way; also: the source files actives as falling curves though it sought activators and does not explain the sign; nearly all actives have a fitted effect of over 65% in size
Target sequence (P80244 whole entry, looked up): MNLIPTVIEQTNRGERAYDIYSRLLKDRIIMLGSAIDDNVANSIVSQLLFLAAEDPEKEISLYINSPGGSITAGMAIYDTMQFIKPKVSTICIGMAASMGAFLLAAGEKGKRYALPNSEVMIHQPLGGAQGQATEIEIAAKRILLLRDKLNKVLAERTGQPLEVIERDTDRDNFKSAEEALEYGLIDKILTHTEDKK
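ClpP 10 microg/mL final, pH 8 Tris/KCl buffer with BSA, glycerol, Tween-20; compound pinned in; FRET-FV substrate; RT 20 min; Ex320/Em430; ΔFRET vs ADEP 5.8 microM, DMSO, no enzyme.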
TDP1 cell noCPT = qHTS for Inhibitors of human tyrosyl-DNA phosphodiesterase 1 (TDP1): qHTS in cells in absence of CPT. DT40 Tdp1-/- hTDP1 cells, no CPT, ATP luminescence, 48 h. Potency, µM (series often up to 46.2 µM), actives largely listed as inhibitors. 420,000 tested, 15% active; also: nearly all actives have a fitted effect of over 55% in size
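Growth kinetics read by CellTiter-Glo luminescence after ≥48 hr at 37 °C. Cells: DT40 Tdp1-/- stably carrying human TDP1, 400 per well, compound exposure in the absence of CPT (DMSO vehicle).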
TDP1 inh = inhibitors of human tyrosyl-DNA phosphodiesterase TDP1; Q9NUW8; recombinant TDP1, AlphaScreen DNA substrate cleavage; Potency, µM (doses to about 130 µM), hits mostly inhibitors; 350,000 tested, 0.28% active; AID 485290; also: nearly all actives have a fitted effect of over 40% in size
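Tdp1 1 nM final; 15 min RT w/ cpd; substrate 15 nM, 5 min; beads 10 ug/ml, 10 min; AlphaScreen read. Neg ctrl: no enzyme.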
Large screens that a line does not name were inactive. Shown are actives, neighbours in structure and some others; about 17% of the full set was active somewhere. Unless noted, calls follow the shape of the dose curve; as a rule, active = well fitted curve in the direction sought with a large enough effect; inconclusive = small, poorly fitted or top-dose-only effect, or another doubt; inactive = no such curve, though single readings can be large; an effect the other way counts as inactive or inconclusive.

COc1ccc(NC(=O)CN(c2ccc(C)cc2)S(=O)(=O)c2c(C)nn(C)c2C)cc1	none
N#Cc1nc(-c2ccc(COc3ccccc3)o2)oc1N1CCN(c2ccccc2)CC1	ClpP mod 16µM
Oc1cccc2ccc(/C=C/c3cccs3)nc12	DT40 TDP1 CPT 15.8µM, TDP1 cell noCPT 14.1µM
Cc1cccc(-n2ncc(C(=O)Nc3ccc4c(c3)OCO4)c2C2CCN(C(=O)OC(C)(C)C)CC2)c1	DT40 TDP1 CPT 18.4µM, TDP1 cell noCPT inconclusive
CC(=O)Nc1ccc(SCC(=O)N(C)C2CCS(=O)(=O)C2)cc1 (configuration not stated)	none (no result: ClpP mod)
C=CCn1cc(F)c(=O)n(CC=C)c1=O	none (no result: ClpP mod)
Cc1cccc(NC(=O)/C(C#N)=C\c2cc(C)n(-c3ccc(C(=O)O)cc3)c2C)c1	DT40 TDP1 CPT inconclusive, TDP1 cell noCPT 18µM
COc1cc(=O)n2c(c1C(=O)N(C)Cc1cscn1)CCN(Cc1ccc3c(c1)OCCO3)CC2	none (no result: ClpP mod, TDP1 inh)
Cc1c(N)ccc(-n2nc3ccccc3n2)c1C	none (no result: ClpP mod, TDP1 inh)
COC(=O)C1=C(C(=O)OC)SC(=C2C(=S)C(C)(C)N(C(=O)CC(C)C)c3ccccc32)S1	DT40 TDP1 CPT 26µM, TDP1 cell noCPT inconclusive
CC1(C)SC2C(C(=O)O)N=C(Cc3ccccc3)N2C1C(=O)O (configuration not stated)	none (no result: ClpP mod, TDP1 inh)
COc1ccc(CN(C)CC(O)COc2ccc(C(=O)c3ccccc3)cc2)c(OC)c1OC (configuration not stated)	DT40 TDP1 CPT inconclusive, TDP1 cell noCPT 16.4µM (no result: ClpP mod)
CC(=O)NNC(=O)c1cc2c3ccccc3n(C)c2s1	none
Cc1nc2nc(C)c(NS(=O)(=O)c3ccc4c(c3)CCCC4)c(=O)n2[nH]1	none (no result: ClpP mod)
Cc1[nH]n(C(N)=S)c(=O)c1N=Nc1ccc(Br)cc1	DT40 TDP1 CPT 23µM, TDP1 cell noCPT 16µM (no result: TDP1 inh)
CC1CCCN(C(=O)c2cccc(S(=O)(=O)N3CCCC3)c2)C1 (configuration not stated)	none
Cc1ccc(CCCNC(=O)C2CCC(=O)N(Cc3cccc(F)c3)C2)cc1 (configuration not stated)	TDP1 cell noCPT inconclusive (no result: ClpP mod)
C[C@H]1NS(=O)(=O)c2ccc(Br)cc2O[C@H]1c1ccccc1	none
CCCCOc1cccc(C(=O)N(Cc2sccc2C)C2CCS(=O)(=O)C2)c1 (configuration not stated)	DT40 TDP1 CPT inconclusive, TDP1 cell noCPT 15µM
Cc1ccc(CN2C(=O)CSCC2(C)C(=O)Nc2c(C)cccc2C)cc1 (configuration not stated)	none (no result: TDP1 inh)
CN1CCN(S(=O)(=O)c2ccc(NC(=O)Cc3ccc([N+](=O)[O-])cc3)cc2)CC1	none
COC(=O)C1=C(C(=O)OC)[C@@H]2N(C)c3ccccc3[C@@]23C[C@@H](C(=O)OC)N(C(=O)CC(C)C)C3=N1	DT40 TDP1 CPT inconclusive, TDP1 cell noCPT inconclusive
CCOC(=O)Cc1csc(N/N=C/c2ccc(C(F)(F)F)cc2)n1	none
CN(c1ccccc1)c1ccc(/C=C/[N+](=O)[O-])cc1	DT40 TDP1 CPT 23.1µM, TDP1 cell noCPT 20.6µM (no result: ClpP mod)
CCN(CC)C(=O)c1sc(NC(=O)c2ccoc2C)c(C(=O)OC)c1C	DT40 TDP1 CPT inconclusive, TDP1 cell noCPT 21µM
COc1cc([N+](=O)[O-])ccc1-c1ccc(/C=N\n2cnnc2)o1	DT40 TDP1 CPT 1.64µM, TDP1 cell noCPT 1.84µM (no result: TDP1 inh)
CCOc1c(Cl)cc(CNCC(O)c2ccccc2)cc1OC (configuration not stated)	DT40 TDP1 CPT inconclusive
Cc1cc(C(=O)OCC(N)=O)c(C)n1-c1ccccc1	DT40 TDP1 CPT inconclusive, TDP1 cell noCPT inconclusive
CCN(CC)CC(C)CNC(=O)c1cc(-c2ccc(Br)s2)nc2ccccc12 (configuration not stated)	DT40 TDP1 CPT 8.2µM, ClpP mod inconclusive, TDP1 cell noCPT 9.2µM
O=C(Nc1cccnc1)c1ccc(Oc2ccccc2)cc1	DT40 TDP1 CPT 23µM, TDP1 cell noCPT inconclusive
C#Cc1cccc(Nc2nc(NCc3ccccc3)nc3ccsc23)c1	DT40 TDP1 CPT 9.2µM, TDP1 cell noCPT 10.3µM (no result: TDP1 inh)
CCc1ccccc1NC(=O)C1CCCN(S(=O)(=O)c2ccc3[nH]c(=O)ccc3c2)C1 (configuration not stated)	none
COc1ccc(-c2nc3c(c(=O)n(C)c(=O)n3C)n2CC2CC(c3ccccc3)=NO2)cc1OC (configuration not stated)	DT40 TDP1 CPT 10µM, TDP1 cell noCPT 1.5µM (no result: TDP1 inh)
CC(C)Cc1nc2ccccc2n1CCc1ccccc1	DT40 TDP1 CPT 23µM, TDP1 cell noCPT inconclusive (no result: ClpP mod)
COc1ccc(-c2nnc(SCC(=O)Nc3ncc(C)s3)n2-c2ccccc2)cc1OC	DT40 TDP1 CPT 21µM, TDP1 cell noCPT 23µM
CCc1cccc(-n2c(=O)c3cccnc3n2CC(=O)Nc2c(C)cc(C)cc2C)c1	DT40 TDP1 CPT inconclusive, TDP1 cell noCPT 23µM
c1csc(C(c2nnnn2C2CCCCC2)N2CCCC3(CCCCC3)C2)c1 (configuration not stated)	DT40 TDP1 CPT inconclusive, TDP1 cell noCPT 23µM
Cc1ccc(-c2nc3ncccc3o2)cc1NC(=O)COc1ccc(C(C)C)cc1	DT40 TDP1 CPT inconclusive, TDP1 cell noCPT 16µM (no result: TDP1 inh)
O=C(Nc1cccc([N+](=O)[O-])c1)N1CCCCCC1	none
COC/C=C/C1=CC(=O)C[C@H](c2ccc3c(c2)OCO3)C1	DT40 TDP1 CPT inconclusive, TDP1 cell noCPT 18µM
COCCn1c(=O)c(-c2cccc(C#N)c2)nc2cnc(N3CCNCC3)nc21	TDP1 cell noCPT inconclusive (no result: ClpP mod, TDP1 inh)
CCc1ccc(CN2CCC(Oc3ccc(C(=O)N4CCCC4)cc3)CC2)cc1	DT40 TDP1 CPT 18.4µM, TDP1 cell noCPT inconclusive
COc1cc(CNCCc2ccccc2F)ccc1OCc1ccc(Cl)nc1	DT40 TDP1 CPT 14.6µM, TDP1 cell noCPT 23.1µM
COc1ccc(Cc2c(-c3ccc(Cl)cc3)nc3cc(C)c(Br)c(C)n23)c(C)c1	DT40 TDP1 CPT inconclusive, TDP1 cell noCPT inconclusive (no result: TDP1 inh)
CC(C)OCCCNC(=O)C(NS(=O)(=O)c1ccc2c(c1)c(=O)n(C)c(=O)n2C)c1ccccc1 (configuration not stated)	none (no result: DT40 TDP1 CPT, ClpP mod, TDP1 cell noCPT)
CS(=O)(=O)N(CC(=O)N1CCN(c2cccc(Cl)c2)CC1)C1CCCCC1	TDP1 cell noCPT inconclusive
O=C(COC(=O)c1ccncc1)c1ccc(Br)cc1	none (no result: ClpP mod)
O=[N+]([O-])CC(c1ccccc1)c1c[nH]c2ccccc12 (configuration not stated)	DT40 TDP1 CPT 7.3µM, TDP1 cell noCPT 5.8µM (no result: TDP1 inh)
COC(C[C@H](O)[C@H](C)[C@@H](O)COCc1ccccc1)OC	none
Cc1noc(C)c1N=Nc1ccccc1C(=O)O	none
COc1cccc(NC(=O)C2CCCN(c3ncnc4onc(-c5ccc(F)cc5)c34)C2)c1 (configuration not stated)	DT40 TDP1 CPT inconclusive, TDP1 cell noCPT 16µM
